Screening data: PubChem, National Center for Advancing Translational Sciences (NCATS)
HCV inh: qHTS Assay for Inhibitors of Hepatitis C Virus (HCV). Huh7.5.1 HCVcc-Cre infection, luciferase reporter, 44 h. 3.4% of 340,000 active. Potency, µM (top dose mostly 41.8 µM), for the others: at the highest dose activity change, negative = inhibition, most hits filed as inhibitors; also: potency is read from the fitted curve at half-maximal effect
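Reporter virus HCVcc-Cre (~0.5 moi) infects cells exposed to compound; seeding density 1,000 cells/well with 4 h settling beforehand. Luminescence, 15 sec read, taken 44 h post-infection following a 15 min RT substrate incubation.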
Lassa entry inh: qHTS for Inhibitors of binding or entry into cells for Lassa Virus; AID 540256, 2011; Lassa virus pseudotype entry inhibition, cell reporter; 1.2% of 300,000 active; Potency, µM (series often up to 37.9 µM), for the others: at the highest dose activity change, negative = inhibition, usual class: inhibitors; calls by dose curve; tested in HEK293 cells; also: potency is read from the fitted curve at half-maximal effect; nearly all actives have a fitted effect of over 50% in size
MARV entry inh: qHTS for inhibitors of binding or entry into cells for Marburg Virus; Potency, µM (series often up to 37.8 µM), for the others: top-dose activity change, negative = inhibition, most hits filed as inhibitors; Marburg virus pseudotyped entry inhibition, cell reporter; 1.8% of 300,000 active; calls by dose curve; tested in HEK293 cells; also: potency is read from the fitted curve at half-maximal effect
FMDV antiviral: High Throughput Screening for Foot and Mouth Disease Virus Antivirals; AID 1159524, 2015; 1.2% of 410,000 active; Potency, µM (series often up to 57.9 µM), for the others: top-dose activity change, negative = inhibition, hits mostly inhibitors; FMDV antiviral cell-based qHTS; calls by dose curve; tested in HEK293T cells; also: read-out not given here; potency is read from the fitted curve at half-maximal effect; nearly all actives have a fitted effect of over 45% in size
FBPA Giardia inh: qHTS Assay for Inhibitors of Fructose-1,6-bisphosphate Aldolase from Giardia Lamblia. Potency, µM (top dose mostly 59.6 µM), inactives show at the top dose activity, negative = inhibition, most hits filed as inhibitors. AID 2451, 2010. 0.71% of 290,000 active. purified Giardia FBPA; also: potency is read from the fitted curve at half-maximal effect; nearly all actives have a fitted effect of over 55% in size
Target sequence (A8B2U2 whole entry, looked up): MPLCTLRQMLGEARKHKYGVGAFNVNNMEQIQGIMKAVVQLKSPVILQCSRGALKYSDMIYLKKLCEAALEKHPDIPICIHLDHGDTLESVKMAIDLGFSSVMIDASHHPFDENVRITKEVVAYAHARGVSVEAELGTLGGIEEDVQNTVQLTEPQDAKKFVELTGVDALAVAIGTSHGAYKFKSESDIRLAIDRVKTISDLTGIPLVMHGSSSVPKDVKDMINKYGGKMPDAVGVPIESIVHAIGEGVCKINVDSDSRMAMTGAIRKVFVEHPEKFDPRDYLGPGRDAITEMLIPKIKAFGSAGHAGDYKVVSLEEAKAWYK
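Giardia FBPA (40 nM reagent) was preincubated 10 min at RT with compound (up to 57.5 uM final), then substrate plus GAPDH/TPI/NAD/arsenate coupling system with diaphorase/resazurin was added; resorufin fluorescence (525/598 nm) was read after 20 min.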
HCMV antiviral: qHTS Assay for inhibitors of the human cytomegalovirus (HCMV); AID 1259415, 2018; 4.5% of 410,000 active; activity change, negative = inhibition, % at 57.5 µM; HFF cells, HCMV-luciferase reporter, 72 h; stronger effect = lower value; in the data active = activity change below about -60%; inconclusive = no clear call, values can overlap the other calls; inactive = above about -39%
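Steps: HFFs plated, 16 h 37C; compounds added; HCMV-luciferase added to MOI 1 PFU/cell; 72 h 37C; OneGlo reagent, 5 min room temperature; luminescence read, normalized to controls.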
* marks the source's active call; other numbers are inactive results; ? = inconclusive; . = no result shown; [ ] = another dose, or the depositor's remark. An excerpt weighted towards active compounds, which were near 8.3% of everything screened. Unless noted, calls follow the shape of the dose curve; as a rule, active = well fitted curve in the direction sought with a large enough effect; inconclusive = small, poorly fitted or top-dose-only effect, or another doubt; inactive = no such curve, though single readings can be large; an effect the other way counts as inactive or inconclusive. % is scaled to controls: 0 for no effect and ±100 for the full control effect.

SMILES | HCV inh | Lassa entry inh | MARV entry inh | FMDV antiviral | FBPA Giardia inh | HCMV antiviral
O=C1C(=O)C(Cl)=C(Cl)C(Cl)=C1Cl | . | . | . | -6% | . | .
O=C(NC1CCCCC1)C(c1ccccc1F)N(C(=O)c1csnn1)C1CCCC1 (centres undefined) | 4% | -4%[46.1 µM] | ? | -3% | -1% | -60*
CCC[C@H]1[C@@H](NS(=O)(=O)c2ccc(C#N)cc2)CC[C@@]23CCCN2C(=O)CCC[C@@H]13 | . | . | . | . | . | -2
O=C(NCCc1nc(-c2ccccc2Cl)no1)c1ccccc1 | -19% | . | . | -10% | . | ?
C#CCSc1nsc(SCC#C)c1C#N | 11µM* | -15% | 1% | . | 2% | -17
CC(C)(C)OC(=O)CNC(=O)c1[nH]cnc1C(=O)NCCCCCN | 12% | . | . | -16% | . | -22
COc1cccc(CNC(=O)N2CCN(S(=O)(=O)c3ccc(Cl)cc3)CC2)c1 | -6% | 18%[46.1 µM] | -9%[46.1 µM] | 12% | 0% | -61*
C=CCn1c(SCC(=O)Nc2cc3oc4ccccc4c3cc2OC)nnc1-c1cnccn1 | 13µM* | 0% | ? | 7% | -15% | -4
COC(=O)c1nnn(CC(=O)Nc2cc(F)ccc2F)c1C(=O)OC | . | -1%[46.1 µM] | 5%[46.1 µM] | -12% | . | -109*
CC(C)(C)c1ccc(C(=O)NC(=S)Nc2ccc(N3CCOCC3)cc2)cc1 | 3% | ? | 0.79µM* | -15% | 0% | -19
Cc1noc2ncnc(N3CCCCC3)c12 | -5% | . | . | -37% | 3% | 2
Cn1cc(-c2nc3cnc(Oc4cccc(Cl)c4)nc3n(CCC#N)c2=O)c2ccccc21 | . | . | . | 5% | 1% | .
Cc1ccc(C(=O)Nc2ccc(NC(=O)c3cccs3)cc2)cc1[N+](=O)[O-] | -20% | . | . | -3% | 3% | -30
CC(=O)NC(c1ccc(C)cc1)c1cc(Cl)c2cccnc2c1O (centres undefined) | 5.6µM* | ? | 2.8µM* | -19% | ? | -102*
CCC[C@H](N[C@@H](CCC)[C@H](O)c1ccccc1)[C@H](O)c1ccccc1 | 1% | -28%[46.1 µM] | 8.9µM* | -7% | . | ?
COc1ccc(N=C2NC(=O)/C(=C/c3ccc(O)c(OC)c3)S2)cc1 | -16% | 3.7µM* | ? | 2% | -1% | -64*
N/C(=N\OC(=O)c1ccccc1Cl)c1cccc([N+](=O)[O-])c1 | 9% | . | . | 13% | -7% | 51
CCCCCCCCCCCCCCCCOCC(COP(=O)([O-])OCC[N+](C)(C)C)OC (centres undefined) | . | . | . | 2%[6.7 µM] | 2% | .
Cc1ccc(NC(=O)C(C)Oc2ccccc2)cc1S(=O)(=O)N1CCCCCC1 (centres undefined) | ? | . | . | -25% | . | -21
Cc1ccc(-n2ncc3c(N4CCCC(C)C4)ncnc32)c(C)c1 (centres undefined) | -20% | . | 0% | -21% | -2% | 18
C(=CCSc1ccccn1)CSc1ccccn1 | . | . | . | . | . | 6
Cc1ccc2c(c1)[C@@H]1CN(C)CC[C@@H]1N2S(=O)(=O)c1ccc([N+](=O)[O-])cc1 | 9% | -25% | ? | -13% | -6% | -10
CC(C)(O)C1C2OC(=O)C1C1(O)CC3OC34C(=O)OC2C14C (centres undefined) | 18% | . | . | -21% | . | -76*
CCCCCCCCCCOC(=O)Cn1c(COc2ccc(Cl)cc2)[n+](C)c2ccccc21 | ? | . | . | ? | -7% | -40
O=C(NCc1ccccc1F)C1CCCN(S(=O)(=O)c2ccc(-n3cnnn3)cc2)C1 (centres undefined) | 3% | -16% | 8%[46.1 µM] | ? | 9% | -77*
SMILES | HCV inh | Lassa entry inh | MARV entry inh | FMDV antiviral | FBPA Giardia inh | HCMV antiviral
CN1CCN(c2nc(N3CCN(CCO)CC3)nc3ccccc23)CC1 | ? | ? | ? | 0% | -19% | -18
CCc1ccc(C2c3[nH]c4ccccc4c3CCN2C(=O)c2ccc(=O)n(C)n2)cc1 (centres undefined) | 0% | ? | 11µM* | -18% | -4% | 36
CN(/N=C/c1ccc(Cl)cc1Cl)c1ncc(Cl)cc1C(F)(F)F | 5% | . | . | -1% | -7% | 12
Cc1c2cnn(CC(=O)N3CCOCC3)c(=O)c2c(C)n1Cc1ccc(F)cc1 | . | . | . | . | . | -5
O=C(COC(=O)c1ccc([N+](=O)[O-])o1)NCc1ccc2c(c1)OCO2 | 2% | . | . | -4% | . | -83*
CO[C@H]1[C@H](NC(=O)c2ccsc2)c2ccccc2C12CCN(Cc1cc(Cl)ccc1O)CC2 | . | . | . | -11% | . | .
COCCn1c(C)cc(O)c(C(c2ccccc2)N2CCC(C)CC2)c1=O (centres undefined) | . | 0%[46.1 µM] | . | -10% | . | 8
C=CCNC(=S)Nc1c(C(=O)OC)[nH]c2cc(OC)ccc12 | 13% | . | . | 25% | -9% | 81
Cc1cccc(C)c1NC(=O)CCSCCc1ccccn1 | . | 20%[46.1 µM] | . | -20% | . | 10
CCOC(=O)c1c(-c2ccc(F)cc2)csc1NC(=O)c1c(-c2ccccc2)noc1C | ? | 8.9µM* | 3.5µM* | -27% | -4% | -68*
CCOCCCN1C(=O)c2[nH]nc(-c3ccccc3O)c2C1c1ccc(CC)cc1 (centres undefined) | . | ? | ? | 0% | . | -15
COc1ccccc1C(C)NC(=O)CCC(=O)N1CCN(S(=O)(=O)c2ccc(Cl)cc2)CC1 (centres undefined) | ? | ? | ? | 35µM* | . | -33
Cc1cn2c(=O)cc(COC(=O)c3cccc(NC(=O)COc4ccccc4)c3)nc2s1 | . | 11%[46.1 µM] | . | -13% | . | ?
CN(C)c1ccc(C(C(=O)NC2CCCCC2)N(Cc2ccco2)C(=O)c2snc(C(N)=O)c2N)cc1 (centres undefined) | 11µM* | 13µM* | 3.5µM* | -4% | -3% | -74*
CN(c1ccc(OCC(=O)Nc2nc(-c3ccccc3)cs2)cc1)S(=O)(=O)c1ccc(F)cc1 | 10µM* | -24% | ? | ? | -3% | -24
COc1ccc(S(=O)(=O)N(Cc2nc(-c3ccc(C)cc3)no2)C2CCCCC2)cc1 | . | -23%[46.1 µM] | 3%[46.1 µM] | 0% | . | ?
O=C(NCc1cccnc1)/C(=C\c1ccc(-c2ccc(Cl)c(Cl)c2)o1)S(=O)(=O)c1ccccc1 | 11µM* | ? | ? | ? | -3% | -102*
C=CCCC1CN(CCCC)S(=O)(=O)c2c(F)cccc2O1 (centres undefined) | -8% | ? | . | 0% | . | ?
COc1cccc(-c2ccc(O)c(CNC(c3ccccc3)c3ccc(Cl)cc3)c2)n1 (centres undefined) | . | . | . | 11% | . | .
CCc1ccc(S(=O)(=O)Nc2cc(SCC(=O)O)c(O)c3ccccc23)cc1 | ? | ? | ? | ? | 4.5µM* | 63
CCn1cc(C(=O)OCC(=O)Nc2cc(Cl)ccc2OC)c(=O)c2ccc(C)nc21 | . | ? | -1%[46.1 µM] | -23% | . | 5
CCSc1ncc(Cl)c(C(=O)Nc2ccccc2OC)n1 | -7% | . | . | -13% | -1% | 56
COc1cccc(S(=O)(=O)N2CCN(C(=O)c3ccco3)CC2)c1 | 17% | -3%[46.1 µM] | ? | -21% | 6% | -86*
COc1cc2c(cc1O)[C@@H]1Cc3ccc(OC)c(O)c3CN1CC2 | 2.5µM* | . | . | 0% | . | -15
O=C(Nc1ccc(Cl)c([N+](=O)[O-])c1)C(Sc1ccccc1)c1ccccc1 (centres undefined) | ? | ? | ? | ? | -3% | -102*
